In PubChem BioAssay (NCI) one finds growth data, which are given here for 39 compounds.

SMILES strings stand for the structures. About 83,000 compounds went through this panel and 20% of them were active in at least one assay; those are over-represented in the sample as a whole.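 Note: values are percent growth. 100 is the growth of untreated cells, values between 100 and 0 indicate rising inhibition; between -100 and 0 indicates cell death.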 Calls of active or inactive are those of the source. The calls were made as follows: active = growth percent below 10; inactive = the rest.

The test system of one test is CCRF-CEM leukemia. Briefly: NCI-60 one-dose screen, 48 h (100 = growth as untreated, 0 = no growth, -100 = all killed). Conditions: 10 µM unless noted.
Turning to `CC(C)OC(=O)c1ccc([N+](=O)[O-])cc1`, the growth was 103% (inactive).

Take `COc1cc(CN2CCO[C@H](COc3cccc(F)c3)C2)ccc1Cl`: the growth is 42.8% (inactive).

Consider `COc1cc(NC(C)CCCN)c2ncccc2c1Oc1ccc(Cl)cc1` (stereo not given), for which the growth was 77% (inactive).

`OC(c1cc(-c2ccc(C(F)(F)F)cc2)nc(-c2ccc(C(F)(F)F)cc2)c1)C1CCCCN1` (stereo not given): the growth is -56.2% (active).

In the case of `C=CCn1c(C)nc2cc(Nc3nc(Nc4ccc5nc(C)n(CC=C)c5c4)nc4ccccc34)ccc21`, the growth is 94.8% (inactive).

As for `Fc1ccc2c(CN3CCO[C@H](COc4cccc(Cl)c4)C3)c[nH]c2c1`, the growth is 38.5% (inactive).

The subject of another test is MOLT-4 leukemia. The test is described as above. The conditions noted are these: 10 µM unless noted.
On to `Cn1nc(C(F)(F)F)cc1-c1cc(Cl)c(OCc2ccc(Cl)cc2)c(-c2ccc(Cl)c(C(F)(F)F)c2)c1O`, for which the growth is -14.2% (active).

As for `CC(=O)O[C@H]1[C@H](CC#CC#CC[C@@H]2C[C@]3(C)[C@H]4CC=C5[C@H]6[C@@H](C)[C@H](C)CC[C@]6(C(=O)NCCN(CCN)CCN)CC[C@@]5(C)[C@]4(C)CC[C@H]3C(C)(C)[C@H]2OC(C)=O)C[C@]2(C)[C@H]3CC=C4[C@H]5[C@@H](C)[C@H](C)CC[C@]5(C(=O)NCCN(CCN)CCN)CC[C@@]4(C)[C@]3(C)CC[C@H]2C1(C)C`, the growth was 26.8% (inactive).

For `CC(=O)c1ccc(Nc2nc(Cl)nc(Oc3c(Cl)cccc3Cl)n2)cc1`, the growth was 77.1% (inactive).

For `Oc1[nH]c2ccccc2c1/C=c1/ccc2c(c1)N=C(c1ccc(C(F)(F)F)cc1)N=2`, the growth was 35.5% (inactive).

On to `Brc1cccc(-n2ncc3c(Nc4ccc(-c5nnc(-c6ccccc6)o5)cc4)ncnc32)c1`, for which the growth is 108% (inactive).

On to `CCNC(=S)N(Cc1ccccc1)Cc1ccccc1`, for which the growth is 82.4% (inactive).

In the case of `COc1cccc(CC(C)=C(c2ccc(OCCCN(C)C)cc2)c2ccc(OCCCN(C)C)cc2)c1`, the growth was -61.4% (active).

On to `N[C@@H](CO)C(=O)O`, for which the growth was 101% (inactive).

For the compound `O=C(c1ccc(C(F)(F)F)c(Cl)c1)N(Cc1ccc(Cl)cc1)c1ccc(-c2cc(C(F)(F)F)[nH]n2)c(O)c1`, the growth was 9.19% (active).

In the case of `c1ccc(C(Nc2ccccn2)(c2ccccc2)c2ccccc2)cc1`, the growth is 66.3% (inactive).

As to `CC[C@H](Nc1nc(N)nc(N)c1Cl)c1nc2cccc(NCc3ccc(C(=O)NO)cc3)c2c(=O)n1-c1ccccc1`, the growth is 0.294% (active).

With `N#Cc1nc(-c2ccc(Cl)cc2)cc(-c2ccc(Nc3nc(N4CCCCC4)nc(N4CCCCC4)n3)cc2)c1N`, the growth was 99.2% (inactive).

On to `C#CC[C@@H]1C[C@]2(C)[C@H]3CC=C4[C@H]5[C@@H](C)[C@H](C)CC[C@]5(C(=O)NCCCCN)CC[C@@]4(C)[C@]3(C)CC[C@H]2C(C)(C)[C@H]1OC(C)=O`, for which the growth is 14.9% (inactive).

For the compound `Cn1nc(C(F)(F)F)cc1-c1c[nH]c(OCc2ccc(Cl)cc2)c(-c2ccc(Cl)c(C(F)(F)F)c2)c1=O`, the growth was -9.43% (active).

For the compound `COc1ccc(NC(=O)c2ccc(C(F)(F)F)nc2Nc2ccc(Cl)cc2C)cc1Cl`, the growth was 8.09% (active).

Regarding `O=C(Cn1nncc1CN1C(=O)CSC1=O)Nc1ccc(F)cc1`, the growth was 105% (inactive).

Consider `COc1ccc(NC(=O)/C=C/c2ccc(Cl)c(Cl)c2)cn1`, for which the growth is 44.4% (inactive).

For the compound `CCCCNCC(O)c1cc(-c2ccc(C(F)(F)F)cc2)nc(-c2ccc(C(F)(F)F)cc2)c1` (stereo not given), the growth is -56.7% (active).

Turning to `CCCc1cc2c(cc1CN(Cc1cc3c(cc1CCC)OCO3)C(=N)OCC)OCO2`, the growth is 93.5% (inactive).

Turning to `CCCNC(=S)N/N=C(\C)c1ccccn1`, the growth was 6.93% (active).

`C#CC[C@@H]1C[C@]2(C)[C@H]3CC[C@@H]4[C@H]5C(C(=C)C)CC[C@]5(C(=O)NCCCN5CCN(CCCN)CC5)CC[C@@]4(C)[C@]3(C)CC[C@H]2C(C)(C)[C@H]1OC(C)=O` (stereo not given in full): the growth is -28.3% (active).

With `COc1cc2nccc(Oc3ccc(NC(=O)C4(C(=O)Nc5c(F)cc(F)cc5F)CC4)cc3)c2cc1Oc1ccc(N)cn1`, the growth was 38.5% (inactive).

With `COc1ccc2[nH]c(C(=O)OCc3ccc4cccc(O)c4n3)cc2c1`, the growth is -11.5% (active).

Turning to `CCOCC(O)(c1ccc(Cl)cc1)c1ccc(Cl)cc1`, the growth was 88.7% (inactive).

Regarding `Cc1cc(C)cc(NC(=O)Cn2nncc2CN2C(=O)CSC2=O)c1`, the growth was 105% (inactive).

In the case of `Cc1ccc(NC(=O)Cn2nncc2CN2C(=O)CSC2=O)cc1C`, the growth was 103% (inactive).

For the compound `COC(=O)/C=C/c1cc(OC(C)=O)c2c(c1)[C@@H](C(=O)OC)[C@H](c1ccc(OC(C)=O)c(OC(C)=O)c1)O2`, the growth was 14.9% (inactive).

In the case of `N=c1n(Cc2ccccc2)c(N)cc(=O)n1Cc1ccccc1`, the growth was -28.6% (active).

Consider `CC(C)[C@H](CN)NC[C@H](C)NS(=O)(=O)c1ccc(C(C)(C)C)cc1`, for which the growth is 92.6% (inactive).

Take `COc1ccc(/C(=C\c2ccc3c(c2)OCO3)C(=O)Nc2nc3ccccc3s2)cc1`: the growth is 70.9% (inactive).

Consider `Cc1ccc(-c2cnc3sc4ccc(Cl)cc4n23)cc1`, for which the growth was 96.7% (inactive).

For the compound `COc1cc(C2Nc3ccccc3S2)cc(CN2CCOCC2)c1O` (stereo not given), the growth was 25.3% (inactive).

For the compound `CC1=C(O)C(=O)C(c2c(C)cc(C)c(Br)c2C)=C(O)C1=O`, the growth is 54.6% (inactive).

Turning to `CC(C)OC(=O)c1ccc([N+](=O)[O-])cc1`, the growth was 113% (inactive).

For `COc1cc(CN2CCO[C@H](COc3cccc(F)c3)C2)ccc1Cl`, the growth is 52.8% (inactive).

For `COc1cc(NC(C)CCCN)c2ncccc2c1Oc1ccc(Cl)cc1` (stereo not given), the growth is 52.9% (inactive).

As to `OC(c1cc(-c2ccc(C(F)(F)F)cc2)nc(-c2ccc(C(F)(F)F)cc2)c1)C1CCCCN1` (stereo not given), the growth is -57.5% (active).

Consider `C=CCn1c(C)nc2cc(Nc3nc(Nc4ccc5nc(C)n(CC=C)c5c4)nc4ccccc34)ccc21`, for which the growth was 101% (inactive).

As for `Fc1ccc2c(CN3CCO[C@H](COc4cccc(Cl)c4)C3)c[nH]c2c1`, the growth was 25.9% (inactive).
